Source: PubChem (National Center for Advancing Translational Sciences (NCATS))
HCMV antiviral = human cytomegalovirus inhibition; 410,000 compounds, 4.5% hits; HFF cells, HCMV-luciferase reporter, 72 h; active compounds read low; AID 1259415; activity change, negative = inhibition, % at 57.5 µM; in the data active = activity change below about -60%; inconclusive = no clear call, values can overlap the other calls; inactive = above about -39%
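HFF cells seeded 16 h at 37C, treated with compounds, infected with luciferase-reporter HCMV at MOI 1 PFU/cell; luciferase read at 72 h post infection, normalized to buffer-only and Salinomycin controls.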
Lassa entry inh = inhibitors of Lassa virus binding or cell entry. AID 540256. Lassa virus pseudotype entry inhibition, cell reporter. 300,000 compounds, 1.2% hits. Potency, µM (highest dose often 37.9 µM), for inactives: at the highest dose activity change, negative = inhibition, hits mostly inhibitors; calls by dose curve; tested in HEK293 cells; note: potency is the fitted concentration of half-maximal effect; nearly all actives have a fitted effect of over 50% in size
HCV inh = HCV inhibition; Huh7.5.1 HCVcc-Cre infection, luciferase reporter, 44 h; Potency, µM (series often up to 41.8 µM), for inactives: top-dose activity change, negative = inhibition, usual class: inhibitors; 340,000 compounds, 3.4% hits; active = well fitted inhibition curve with a large enough effect; inconclusive = small, poorly fitted or top-dose-only effect, or another doubt; inactive = no such curve, though single readings can be large or run the other way; note: potency is the fitted concentration of half-maximal effect
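Infectious HCVcc-Cre (~0.5 moi) was added to cells just after compound, with cells seeded 4 h earlier at 1,000 per well. Luciferase activity after 44 h culture reported infection; substrate was incubated 15 min at room temperature before reading.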
MARV entry inh = Marburg virus entry inhibition. Marburg virus pseudotyped entry inhibition, cell reporter. Potency, µM (series often up to 37.8 µM), for the others: at the highest dose activity change, negative = inhibition, most hits filed as inhibitors. 300,000 compounds, 1.8% hits; calls by dose curve; tested in HEK293 cells; note: potency is the fitted concentration of half-maximal effect
VACV mCherry inh = vaccinia inhibition (mCherry reporter). Vaccinia virus mCherry reporter infection, fluorescence. Potency, µM (doses to about 36.5 µM), for inactives: top-dose activity change, negative = inhibition, most hits filed as inhibitors. 310,000 compounds, 0.63% hits; calls by dose curve; tested in A549 cells; note: potency is the fitted concentration of half-maximal effect; nearly all actives have a fitted effect of over 35% in size
Vaccinia Venus = vaccinia inhibition (Venus reporter); Potency, µM (titrated, usually from 36.5 µM), inactives show at the top dose activity change, negative = inhibition, actives largely listed as inhibitors; Vaccinia virus Venus reporter expression, fluorescence; 330,000 compounds, 0.46% hits; AID 720580; calls by dose curve; tested in A549 cells; note: potency is the fitted concentration of half-maximal effect; nearly all actives have a fitted effect of over 30% in size
Active calls of the source: *; i = inactive; u = inconclusive; x = no result given; [ ] = remark or other dose. Rows were chosen to be rich in hits. Some 7.8% of all compounds tested hit in one or more screens of this group. % is set by controls: 0 for no effect and ±100 for the full control effect.

SMILES	HCMV antiviral	Lassa entry inh	HCV inh	MARV entry inh	VACV mCherry inh	Vaccinia Venus
Cc1oncc1C(=O)Nc1ccc(C(F)(F)F)cc1	-69*	u	2%[8.37 µM]	7.1µM*	-16%	-9%
COc1ccccc1N1CCN(CC(O)COc2ccc(S(=O)(=O)N3CCOCC3)cc2)CC1 (stereo not drawn)	-70*	-20%	u	u	-22%	-18%
CC(=O)Nc1ccc(/C=N/NC(=O)c2cccc(S(=O)(=O)N3CCOCC3)c2)cc1	-102*	-4%	27%	u	-14%	-10%
CCc1cc(=O)[nH]c(SCc2nc(-c3cccc(Cl)c3)no2)n1	-31	u	x	x	-13%	-2%
CCC(c1nnnn1C(C)(C)C)N1CCN(Cc2ccccc2OC)CC1 (stereo not drawn)	-72*	x	1%	x	x	x
COc1ccc(NC(=O)C(c2ccc(C#N)cc2)n2c(=O)c(-c3ccco3)nc3ccccc32)cc1 (stereo not drawn)	23	x	x	x	-11%	-8%
CCOC(=O)c1c(C)[nH]c(CCC(=O)NCc2ccccc2Cl)c1C	-18	1%[46.1 µM]	x	x	-10%	-15%
COc1ccc(-c2nc3ccc(C(=O)NCc4ccccc4)cc3nc2-c2ccc(OC)cc2)cc1	-5	19%[46.1 µM]	x	x	-29%	-21%
O=c1[nH]cnc2c1ccn2C1OC(CO)C(O)C1O (stereo not drawn)	-69*	x	1.1µM*	x	u	-26%
CCOc1ccc(N(C)S(=O)(=O)c2ccc(C)c(C(=O)NCc3cccs3)c2)cc1	-1	x	14µM*	x	x	x
O=C(CCc1nc2ccccc2c(=O)[nH]1)N1CCN(c2ccccc2Cl)CC1	2	x	11µM*	x	x	x
Cc1ccc(-n2c(C)nc3c(cnn3-c3ccc(C)c(C)c3)c2=O)cc1C	-67*	x	-3%	x	-23%	u
COc1ccc(-n2c(SCC3OCCO3)nc3c(sc(=S)n3-c3ccccc3)c2=O)cc1OC	11	-19%[46.1 µM]	u	u	-3%	-16%
CN1CCCC(CN(C)C(=O)c2cnn(-c3nccc(-c4ccccc4C(F)(F)F)n3)c2C2CC2)C1 (stereo not drawn)	x	x	x	x	0%	-5%
Cc1ccc(C)c(-c2cc(C(=O)Nc3nccs3)c3ccccc3n2)c1	-71*	-24%	u	-13%	x	x
COc1ccc(/C=N/Nc2nnc(Cc3ccc(OC)c(OC)c3)c(=O)[nH]2)cc1	-68*	-3%	1%	-52%	-5%	-6%
COc1ccccc1/C=N/NC(=O)c1nnn(-c2nonc2N)c1-c1cccs1	x	x	35%	x	x	x
Cc1c(C(=O)Nc2ccc(C(C)C)cc2)sc2nc3n(c(=O)c12)CCC3	u	0%[46.1 µM]	x	x	-6%	-8%
Cc1cccnc1NC(=O)c1sc2ccccc2c1Cl	45	u	9%	u	-5%	-20%
CC[C@H](C)[C@H](NC(=O)OCc1ccccc1)C(=O)OCC(=O)N1CCN(c2ccc(OC)cc2)CC1	31	x	13µM*	x	x	x
COC(=O)CC=C[C@@H](C)[C@@H](Cc1ccccc1Br)OC	x	0%[14.3 µM]	x	-4%[14.2 µM]	x	x
c1ccc(CN2CCC(Nc3nc(-c4cccnc4)nc4ccccc34)CC2)cc1	-63*	u	u	10µM*	u	13µM*
c1nc(N2CCCCC2)c2[nH]cnc2n1	-71*	-5%	-2%	u	-2%	-13%
COc1cccc(CN(C)C(=O)c2cnn(-c3ncc4c(n3)-c3ccccc3CCC4)c2C)c1	x	x	x	x	u	-28%
Cc1ccc(-c2cc(-c3ccc(F)cc3)n[nH]2)c(O)c1	106	-16%	13µM*	u	-29%	u
SMILES	HCMV antiviral	Lassa entry inh	HCV inh	MARV entry inh	VACV mCherry inh	Vaccinia Venus
CCOc1ccc(NC(=O)c2oc3ccccc3c2NC(=O)C(C)Oc2ccccc2)cc1 (stereo not drawn)	24	-4%[46.1 µM]	x	u	i	-9%
CCOc1ccccc1NC(=O)CN(c1ccc(OC)cc1OC)S(=O)(=O)c1ccccc1[N+](=O)[O-]	u	1%[46.1 µM]	-20%	10µM*	u	-21%
Cc1cccc(NC(=S)N2CCN(c3ccccn3)CC2)c1	-7	x	-10%	x	x	x
O=C(CCCN1C(=O)/C(=C/c2cccc(Br)c2)SC1=S)Nc1cccnc1	-99*	u	u	u	u	-28%
Cc1ccc(S(=O)(=O)c2nc(-c3ccccc3F)oc2N2CC(C)OC(C)C2)cc1 (stereo not drawn)	-20	16µM*	u	-17%	-11%	-6%
O=C1NC[C@H](c2ccccc2)N(CCCCC2CCCCC2)C1=O	-4	x	x	x	2.2µM*	u
COCc1c(C(=O)N2CCN(C3CCCC3)CC2)cnn1-c1nccc(-c2cccs2)n1	x	x	x	x	-12%	-8%
C=C(C(C)=O)C(O)c1ccc(C(F)(F)F)cc1 (stereo not drawn)	x	x	x	-13%[14.2 µM]	x	x
Cc1cccc(NC(=S)N(CCN(C)C)Cc2cc3cc(C)ccc3[nH]c2=O)c1	-32	x	-11%	u	-23%	-12%
COc1ccccc1N1C(=O)c2cccc3c(C(=O)O)ccc(c23)C1=O	13	18%	31%	-2%	-11%	-2%
CC(C)[C@@H]1CC[C@H](C)C[C@H]1OP(N)(=O)c1ccccc1 (stereo partly drawn)	x	x	x	-2%	x	x
COc1ccc(-c2sc3ccc(N4CCOCC4)cc3c2C#CC(C)(C)O)cc1	-32	x	u	x	i	-29%
COc1ccc2c(c1)CCC1=C2NC(=S)NC1c1ccc(N(C)C)cc1 (stereo not drawn)	-35	u	11µM*	u	u	-28%
Cc1oncc1C(=O)Nc1ccc2ccccc2c1	44	x	5%	x	x	x
Cc1cc(Br)cc(/C=N/NC(=O)c2ccc3c(c2)OCO3)c1O	-103*	x	u	x	x	x
COc1ccccc1N1CCN(C2CCCN(Cc3ccccc3OCCO)C2)CC1 (stereo not drawn)	40	11%[46.1 µM]	2%	u	-6%	-3%
COc1ccccc1CCC(=O)Nc1ccc(OC)c(S(=O)(=O)N2CCCCC2)c1	-9	x	11µM*	x	x	x
O=C(N/N=C/c1cc(Br)cc(Cl)c1O)c1ccc2c(c1)OCO2	1	u	13µM*	u	u	u
COc1ccc(-c2ccc(NS(=O)(=O)c3cc(C)c(C)cc3C)cc2)nn1	-77*	19%[46.1 µM]	x	x	-17%	-9%
COc1ccc(C=C2C(=O)NC(=S)NC2=O)cc1	u	16%	26%	21%	-1%	-6%
Cc1nnc(SC(C)C(=O)N2CCc3ccccc32)s1 (stereo not drawn)	-33	3%	18%	u	x	-25%
CC(C)[C@H](NC(=O)N1c2ccccc2NC(=O)[C@@H]1C(C)C)C(=O)N1CCC(C(=O)O)CC1	40	x	32µM*	x	-5%	-5%
CCOC(=S)SCc1cn2ccc(C)cc2n1	-65*	22%	5%	-1%	-16%	-10%
CCN(CC)C(=O)CN1C(=O)/C(=C/c2ccccc2)SC1=S	-63*	x	u	x	-21%	-7%
